# Results: the supplement of paper PMC12669032
# Values without a mark were called inactive.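 How the source made its calls: active = AUC reduced over 20% with Padj below 0.05 in at least 2 of 3 replicates; inactive = otherwise.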
# How the values were obtained:
# Experiment in all cases: growth AUC relative to DMSO control (median of replicates) (fraction); higher = more growth (less inhibition), active = hit call of the paper
# Conditions in all cases: 20 µM; 24 h
# Coprococcus comes = test system: Coprococcus comes
# In short: (§1)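 Gut bacterial monocultures in mGAM were treated with 20 µM compound (1% DMSO) and grown anaerobically at 37 °C in round-bottom 96-well plates from OD600 0.05. OD600 was read hourly for 24 h, with the minimum OD set to 0. Area under the growth curve was normalised to the plate median of solvent-only wells, or to row and column medians on the industrial chemical plate. Each value is the median of three biological replicates, each grown on a separate day.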
# Escherichia coli ED1a = test system: Escherichia coli ED1a
# In short: as §1
# Escherichia coli IAI1 = test system: Escherichia coli IAI1
# In short: as §1
# Eubacterium rectale = test system: Eubacterium rectale
# In short: as §1
# [1] = test system: Fusobacterium nucleatum subsp. animalis
# In short: as §1
# Lactobacillus gasseri = test system: Lactobacillus gasseri
# In short: as §1
# Lactobacillus paracasei = test system: Lactobacillus paracasei
# In short: as §1
# Odoribacter splanchnicus = test system: Odoribacter splanchnicus
# In short: as §1
# [2] = test system: Parabacteroides distasonis
# In short: as §1
# Parabacteroides merdae = test system: Parabacteroides merdae
# In short: as §1
# Roseburia intestinalis = test system: Roseburia intestinalis
# In short: as §1
# Streptococcus salivarius = test system: Streptococcus salivarius
# In short: as §1
Structure (SMILES),growth AUC (Coprococcus comes),growth AUC (Escherichia coli ED1a),growth AUC (Escherichia coli IAI1),growth AUC (Eubacterium rectale),growth AUC [1],growth AUC (Lactobacillus gasseri),growth AUC (Lactobacillus paracasei),growth AUC (Odoribacter splanchnicus),growth AUC [2],growth AUC (Parabacteroides merdae),growth AUC (Roseburia intestinalis),growth AUC (Streptococcus salivarius)
"ClC1=C(Cl)C2(Cl)[C@H]3[C@@H]4O[C@@H]4[C@H](Cl)[C@H]3C1(Cl)C2(Cl)Cl (single isomer, unassigned; isomer b)",0.931,0.995,0.983,0.979,0.923,0.95,0.501,1.07,1.03,0.969,0.894,0.961
Cc1ccc(NC(=O)c2snnc2C)cc1Cl,0.965,0.968,0.937,1,0.938,1.08,0.866,0.975,0.986,0.973,0.925,0.962
COC(=O)/C(C)=C/OP(=S)(OC)OC,0.989,0.987,0.97,0.95,1.01,1.06,1.07,0.95,1.03,0.999,0.981,1.01
CNC(=O)Oc1cc(C)cc(C(C)C)c1,1.01,0.959,0.957,1.04,0.907,0.889,0.974,1.11,0.979,0.992,1.06,0.935
CO/C=C(/C(=O)OC)c1ccccc1COc1cccc(C(F)(F)F)n1,0.993,0.989,0.997,0.937,0.948,0.975,1.02,0.964,0.558 (active),0.924,0.989,0.999
COc1nc(C)nc(NC(=O)NS(=O)(=O)c2ccccc2CCC(F)(F)F)n1,0.967,0.997,0.976,0.954,0.992,1.06,1,0.962,1.01,1,0.98,0.989
O=C(O)C(F)(F)C(F)(F)C(F)(F)C(F)(F)C(F)(F)C(F)(F)F,1,0.998,1,1.01,0.955,1.03,1.01,1,1.08,1.03,1.03,1.02
CCS(=O)(=O)CCSP(=O)(OC)OC,0.975,1.01,0.992,0.935,0.969,1.04,1.03,0.97,1.08,0.988,1.06,0.957
C/C(=N\NC(=O)Nc1cc(F)cc(F)c1)c1ncccc1C(=O)[O-].[Na+],1.01,0.973,0.995,1.12,1.09,0.796,0.975,1.07,0.875,1.01,1.06,0.988
CC1CNC(=S)N1 (configuration not stated),1.03,1.01,1.06,1.06,1.05,0.989,1.06,1.02,0.983,1.02,1.02,1
CSc1nc(N=[N+]=[N-])nc(NC(C)C)n1,0.963,1.02,1.01,1.05,0.812,1.15,0.938,1.02,1.02,1,1.1,1.07
COP(=O)(OC)O/C(=C\Cl)c1ccc(Cl)cc1Cl,1.06,1.01,1,1.09,1.09,0.97,1.02,1.02,0.957,1.01,1.03,1
O=C(Nc1ccccc1)N(Cc1ccc(Cl)cc1)C1CCCC1,0.94,1,0.99,1.03,0.985,1.01,1.06,1.03,0.893,0.922,0.991,0.994
CN/C(=N\[N+](=O)[O-])NCc1cnc(Cl)s1,1.01,1.02,1,1.07,1.09,0.959,1,1.02,0.965,0.975,1.05,1
COc1c(Cl)ccc(Cl)c1Cl,0.973,0.967,0.99,1.01,1.04,0.879,0.937,1,0.985,0.981,1.01,0.952
CCCCCCCCSC(=O)Oc1cc(Cl)nnc1-c1ccccc1,0.98,0.976,0.972,0.868,0.914,1.02,1.04,0.905,0.99,0.967,1.06,0.963
COP(=O)(OC)OC1=C(Cl)C2C=CCC12 (configuration not stated),0.999,0.968,1.03,1.01,1.04,0.957,1.02,0.892,0.975,1.03,1.04,1.03
CC[C@H]1CCCC(O[C@H]2CC[C@H](N(C)C)[C@@H](C)O2)[C@@H](C)C(=O)C2=C[C@@H]3[C@@H](C=C(C)[C@@H]4C[C@@H](O[C@@H]5O[C@@H](C)[C@H](OC)[C@@H](OC)[C@H]5OC)C[C@@H]34)[C@@H]2CC(=O)O1.CC[C@H]1CCCC(O[C@H]2CC[C@H](N(C)C)[C@@H](C)O2)[C@@H](C)C(=O)C2=C[C@@H]3[C@@H](C=C[C@@H]4C[C@@H](O[C@@H]5O[C@@H](C)[C@H](OC)[C@@H](OC)[C@H]5OC)C[C@@H]34)[C@@H]2CC(=O)O1 (some centres not stated),0.973,0.963,0.966,0.985,0.995,0.879,0.902,1.04,1.01,0.925,1.03,0.972
O=S(=O)(c1ccc(O)cc1)c1ccc(O)cc1,0.974,1.05,1.02,0.972,0.977,0.963,0.953,0.914,0.878,0.974,1,1.04
CNC(=O)Oc1cccc(N=CN(C)C)c1.Cl,1.04,1,1.05,1.04,1.07,1.02,1.04,1.02,1.03,1.02,0.992,1.02
CCc1nn(C)c(C(=O)NCc2ccc(C(C)(C)C)cc2)c1Cl,0.954,0.974,0.967,1.01,0.984,0.913,1.06,0.956,0.991,0.918,0.96,0.906
